This is an account of results in the supplement of paper PMC6658780.

± gives the standard deviation of the averaged measurements.

For experiment [1], the system named is Klebsiella pneumoniae NCTC-13439. Briefly: percent growth inhibition of drug alone vs DMSO control; higher = more growth inhibition. As to conditions: antibiotic (0.125x MIC): none (0.1% DMSO).
Experiment [2] relates to Klebsiella pneumoniae KPC-119. Briefly: percent growth inhibition of drug + antibiotic vs DMSO control; higher = more growth inhibition.
Experiment [3] has as its system Klebsiella pneumoniae NCTC-13439. The description is as above. As to conditions: antibiotic (0.125x MIC): tigecycline; 7 µM.
The mark [4] stands for this setting: antibiotic (0.125x MIC): colistin, 7 µM.

With `O=C([O-])c1ccccc1-c1c2cc(Br)c(=O)cc-2oc2[c]([Hg+])c([O-])c(Br)cc12.[Na+].[Na+].[OH-]` [Merbromin], the “percent growth inhibition of drug alone” value in experiment [1] (7 µM) is -0.236 ± 1.4%; in experiment [1] (20 µM), 15.7 ± 0.91%. The percent growth inhibition in experiment [2] (antibiotic (0.125x MIC): gentamicin, 7 µM) is 2.44 ± 4%; in experiment [2] (antibiotic (0.125x MIC): meropenem, 20 µM) it was 99.619 ± 0.036%; in experiment [3] it was -5.98 ± 14%.
On to `CCn1cc(C(=O)O)c(=O)c2cc3c(cc21)OCO3` [Oxolinic acid], for which the percent growth inhibition in experiment [2] (setting [4]) stood at 37.9 ± 7.2%.
In the case of `C[C@]12CC[C@H](O)C[C@@H]1CC[C@@H]1[C@@H]2CC[C@]2(C)C(=O)CC[C@@H]12` [Epiandrosterone], the percent growth inhibition in experiment [2] (setting [4]) was -6.74 ± 2.2%.
